Measured values as given in PubChem BioAssay (NCI).
Compounds without any hit were thinned out: in the full panel of roughly 83,000, 20% have a hit.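 Note: values are percent growth. 100 is the growth of untreated cells, values between 100 and 0 indicate rising inhibition; between -100 and 0 indicates cell death.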 The source made the active and inactive calls. Rule for the calls: active = growth percent below 10; inactive = the rest.

Experiments:
Assay in all cases: NCI-60 one-dose screen, 48 h (100 = growth as untreated, 0 = no growth, -100 = all killed)
Conditions in all cases: 10 µM unless noted
SK-MEL-2 melanoma = tested on: SK-MEL-2 melanoma
SN12C renal = tested on: SN12C renal
UO-31 renal = tested on: UO-31 renal
TK-10 renal = tested on: TK-10 renal
ACHN renal = tested on: ACHN renal
CAKI-1 renal = tested on: CAKI-1 renal
A498 renal = tested on: A498 renal
CCRF-CEM leukemia = tested on: CCRF-CEM leukemia
MOLT-4 leukemia = tested on: MOLT-4 leukemia
EKVX NSCLC = tested on: EKVX NSCLC

Measured: growth

Cc1ccc(S(=O)(=O)NC(=O)NCCSSCCNC(=O)NS(=O)(=O)c2ccc(C)cc2)cc1
inactive: SK-MEL-2 melanoma 112% | SN12C renal 100% | UO-31 renal 90.3% | TK-10 renal 102% | ACHN renal 96.2% | CAKI-1 renal 96.5% | A498 renal 93.1% | CCRF-CEM leukemia 99.1% | MOLT-4 leukemia 110%

CCC(/C=C\C(C)=O)CC
inactive: SK-MEL-2 melanoma 112% | SN12C renal 98.3% | UO-31 renal 92.3% | TK-10 renal 102% | ACHN renal 102% | CAKI-1 renal 100% | A498 renal 90.4% | CCRF-CEM leukemia 105%

C=COC(=O)C(C)(C)C
inactive: SK-MEL-2 melanoma 94.7% | SN12C renal 93.6% | UO-31 renal 84.5% | TK-10 renal 98.6% | ACHN renal 108% | CAKI-1 renal 92.2% | A498 renal 95.1% | CCRF-CEM leukemia 91.9% | MOLT-4 leukemia 92.5%

Ic1cccs1
inactive: SK-MEL-2 melanoma 97.9% | SN12C renal 98.9% | UO-31 renal 90.5% | TK-10 renal 95.8% | ACHN renal 103% | CAKI-1 renal 101% | A498 renal 96.5% | CCRF-CEM leukemia 96%

OCC1OC(n2ccc3c2ncn2ncnc32)C(O)C1O (stereo not given)
active: A498 renal -5.58%
inactive: SK-MEL-2 melanoma 67.7% | SN12C renal 27.5% | UO-31 renal 27.6% | TK-10 renal 22.2% | ACHN renal 29% | CAKI-1 renal 43.5%

CC(C)N(CCCC#N)C(C)C
inactive: SK-MEL-2 melanoma 121% | SN12C renal 94% | UO-31 renal 86% | TK-10 renal 104% | ACHN renal 98% | CAKI-1 renal 95.1% | A498 renal 79.4% | CCRF-CEM leukemia 86.9% | MOLT-4 leukemia 112%

CC(CO)(CO)C(=O)O
inactive: SK-MEL-2 melanoma 108% | SN12C renal 105% | UO-31 renal 98.6% | TK-10 renal 103% | ACHN renal 103% | CAKI-1 renal 99% | A498 renal 85.3% | CCRF-CEM leukemia 93.5% | MOLT-4 leukemia 108%

CC(=O)c1cccs1
inactive: SK-MEL-2 melanoma 112% | SN12C renal 96.8% | UO-31 renal 106% | TK-10 renal 103% | ACHN renal 102% | CAKI-1 renal 102% | A498 renal 76.6% | CCRF-CEM leukemia 113% | MOLT-4 leukemia 95.4%

CSc1nc2[nH]ncc2c(=O)[nH]1
inactive: SK-MEL-2 melanoma 111% | SN12C renal 101% | UO-31 renal 101% | TK-10 renal 104% | ACHN renal 110% | CAKI-1 renal 103% | A498 renal 75.4% | CCRF-CEM leukemia 118%

O=CNCCc1ccccc1
inactive: SK-MEL-2 melanoma 105% | EKVX NSCLC 97.3% | UO-31 renal 87.8% | TK-10 renal 92.4% | ACHN renal 98.5% | CAKI-1 renal 93.8% | A498 renal 111% | CCRF-CEM leukemia 103% | MOLT-4 leukemia 96.8%

O=[N+]([O-])c1c(O)c(CNCCCO)cc(CNCCCO)c1O
inactive: SK-MEL-2 melanoma 87.9% | EKVX NSCLC 96.1% | UO-31 renal 63.7% | TK-10 renal 111% | ACHN renal 93.9% | CAKI-1 renal 100% | A498 renal 130% | CCRF-CEM leukemia 119% | MOLT-4 leukemia 73.2%

C=C(c1ccc(N(C)C)cc1)c1ccc(N(C)C)cc1
inactive: UO-31 renal 28.8% | TK-10 renal 58.2% | ACHN renal 36.1% | CAKI-1 renal 22.2% | A498 renal 78.8%
active: SK-MEL-2 melanoma -8.02% | EKVX NSCLC 6.55% | CCRF-CEM leukemia -14.1% | MOLT-4 leukemia 5.78%

COc1ccc2c(Cl)cc(NC(=O)Nc3c(C)cccc3C)nc2c1
inactive: SK-MEL-2 melanoma 106% | SN12C renal 82.6% | UO-31 renal 14.4% | TK-10 renal 35% | ACHN renal 41.9% | CAKI-1 renal 11.1% | A498 renal 36.1% | CCRF-CEM leukemia 86.5%

Cc1ccc2nc(N)nnc2c1
inactive: SK-MEL-2 melanoma 107% | EKVX NSCLC 113% | UO-31 renal 87.5% | TK-10 renal 108% | ACHN renal 108% | CAKI-1 renal 83.7% | A498 renal 95.2% | CCRF-CEM leukemia 102% | MOLT-4 leukemia 100%

COC1=C(OC)C(=O)C(SC/C=C(\C)CCCC(C)CCCC(C)CCCC(C)C)=CC1=O (stereo not given)
inactive: EKVX NSCLC 27.6% | TK-10 renal 56% | ACHN renal 20.6% | CAKI-1 renal 102% | A498 renal 16.8% | MOLT-4 leukemia 10.4%
active: SK-MEL-2 melanoma -11.3% | UO-31 renal -3.97%

Cc1ccc(/C=N/NC(N)=S)s1
inactive: SK-MEL-2 melanoma 102% | EKVX NSCLC 96% | UO-31 renal 90.5% | TK-10 renal 105% | CAKI-1 renal 92% | A498 renal 95.2% | CCRF-CEM leukemia 100% | MOLT-4 leukemia 99.4%

Cc1cc(C(=O)c2ccccc2)cc(C)c1O
inactive: SK-MEL-2 melanoma 118% | EKVX NSCLC 112% | UO-31 renal 84% | TK-10 renal 123% | ACHN renal 99.8% | A498 renal 98%
active: CCRF-CEM leukemia -22.1%

O=C1NC(=O)/C(=C\c2ccncc2)N1
inactive: SK-MEL-2 melanoma 104% | EKVX NSCLC 95.5% | UO-31 renal 95.5% | TK-10 renal 105% | ACHN renal 97.9% | CAKI-1 renal 100% | A498 renal 94.1% | CCRF-CEM leukemia 105% | MOLT-4 leukemia 111%

CC(=O)[C@@]1(O)CC[C@H]2[C@@H]3CC[C@@H]4CC(=O)CC[C@]4(C)[C@H]3[C@@H](O)C[C@@]21C
inactive: SK-MEL-2 melanoma 99.7% | EKVX NSCLC 88.9% | UO-31 renal 91.7% | TK-10 renal 97.2% | ACHN renal 101% | A498 renal 88.6% | CCRF-CEM leukemia 94.1% | MOLT-4 leukemia 94.5%

Nc1ccn(C2OC(CO)C(O)C2F)c(=O)n1 (stereo not given)
inactive: SK-MEL-2 melanoma 90.1% | EKVX NSCLC 96.4% | UO-31 renal 76.8% | TK-10 renal 92.5% | ACHN renal 62.1% | CAKI-1 renal 69.8% | A498 renal 88.5% | CCRF-CEM leukemia 19.1%
active: MOLT-4 leukemia -15.5%

Cc1cc2c3ccc(C)[n+](C)c3ccc2n1C
inactive: SK-MEL-2 melanoma 92.4% | EKVX NSCLC 20% | UO-31 renal 27.1% | TK-10 renal 65.6% | ACHN renal 79.4% | CAKI-1 renal 58.1% | CCRF-CEM leukemia 36.7% | MOLT-4 leukemia 25.2%

CCCC(=O)c1cccs1
inactive: SK-MEL-2 melanoma 115% | SN12C renal 95.6% | UO-31 renal 98% | TK-10 renal 101% | ACHN renal 103% | CAKI-1 renal 99.7% | A498 renal 61% | CCRF-CEM leukemia 102%

COc1ccc(C)cc1NC(=O)SC(C)C
inactive: SK-MEL-2 melanoma 102% [100 µM] | EKVX NSCLC 102% [100 µM] | UO-31 renal 82.9% [100 µM] | TK-10 renal 128% [100 µM] | ACHN renal 100% [100 µM] | CAKI-1 renal 95.5% [100 µM] | A498 renal 92.3% [100 µM] | CCRF-CEM leukemia 106% [100 µM] | MOLT-4 leukemia 106% [100 µM]

CC(C)c1ccc(C(=O)OCCCl)cc1
inactive: EKVX NSCLC 102% | SN12C renal 99.3% | UO-31 renal 92.6% | TK-10 renal 94.6% | ACHN renal 94.5% | CAKI-1 renal 383% | A498 renal 92.7% | CCRF-CEM leukemia 107% | MOLT-4 leukemia 100%

O=C1NC(=O)C(c2ccccc2)O1 (stereo not given)
inactive: SK-MEL-2 melanoma 90.1% | SN12C renal 103% | UO-31 renal 87.6% | TK-10 renal 101% | CAKI-1 renal 98% | A498 renal 102% | MOLT-4 leukemia 98.3%

CC(=O)c1ccc(C)cc1
inactive: EKVX NSCLC 98.5% | SN12C renal 103% | UO-31 renal 75.7% | TK-10 renal 105% | ACHN renal 109% | CAKI-1 renal 109% | A498 renal 94.5% | CCRF-CEM leukemia 108% | MOLT-4 leukemia 107%

CC(CC(CCC(=O)O)(c1ccccc1)c1ccccc1)N(C)C (stereo not given)
inactive: SK-MEL-2 melanoma 104% | UO-31 renal 91.4% | TK-10 renal 98.2% | ACHN renal 106% | CAKI-1 renal 95% | A498 renal 95% | CCRF-CEM leukemia 98.9% | MOLT-4 leukemia 107%

CCCC(OC(C)=O)c1ccc2c(c1)OCO2 (stereo not given)
inactive: EKVX NSCLC 117% | SN12C renal 106% | UO-31 renal 86.8% | TK-10 renal 106% | ACHN renal 111% | CAKI-1 renal 101% | A498 renal 96.7% | CCRF-CEM leukemia 105% | MOLT-4 leukemia 107%

NS(=O)(=O)c1cc(=O)[nH]c(=O)[nH]1
inactive: EKVX NSCLC 112% | SN12C renal 108% | UO-31 renal 100% | TK-10 renal 113% | ACHN renal 104% | CAKI-1 renal 111% | A498 renal 190% | CCRF-CEM leukemia 103% | MOLT-4 leukemia 148%

CCCCCCCCCCC(=O)CCCCCCCCCC
inactive: SK-MEL-2 melanoma 111% | SN12C renal 102% | UO-31 renal 85.8% | TK-10 renal 98.8% | CAKI-1 renal 95% | A498 renal 107% | CCRF-CEM leukemia 90% | MOLT-4 leukemia 92%

Cc1cccc2ccccc12
inactive: SK-MEL-2 melanoma 106% | SN12C renal 100% | UO-31 renal 86.8% | TK-10 renal 103% | ACHN renal 99.7% | CAKI-1 renal 91.6% | CCRF-CEM leukemia 102%

COC(CCCl)c1ccc(Cl)cc1 (stereo not given)
inactive: SK-MEL-2 melanoma 83.5% | SN12C renal 106% | UO-31 renal 84.5% | TK-10 renal 86.3% | ACHN renal 88.9% | CAKI-1 renal 101% | A498 renal 109% | MOLT-4 leukemia 95%

O=C(OC1CCCC1)c1ccccc1Cl
inactive: EKVX NSCLC 111% | SN12C renal 108% | UO-31 renal 93.2% | TK-10 renal 100% | ACHN renal 104% | CAKI-1 renal 101% | A498 renal 86.6% | CCRF-CEM leukemia 107% | MOLT-4 leukemia 110%

O=Cc1ccc(F)cc1
inactive: SK-MEL-2 melanoma 129% | SN12C renal 98% | UO-31 renal 82% | TK-10 renal 113% | ACHN renal 95.6% | CAKI-1 renal 88.4% | A498 renal 103% | MOLT-4 leukemia 110%
